Measurements published in PubChem BioAssay (Tox21).
Values joined by “and” are separate entries in the source; they are usually repeats but may differ in a detail not shown here. Equal values may be shown once. A structure can be active in one record and inactive in another. Active and inactive are the calls of the source. A call without a number means that no potency is given here. Unless noted, the call rests on the fitted dose curve; in most records, active means well fitted curve in the direction sought with a large enough effect in the repeat runs; inconclusive means weak or mixed curves; inactive means no such curve, though single readings can be large; an effect the other way counts as inactive or inconclusive.

What was measured:
[1] = test system: thyroid hormone receptor (rat, GH3 cells); experiment: qHTS assay to identify small molecule agonists of the thyroid receptor (TR) signaling pathway (AID 743066; calls by dose curve)
[2] = molecular target: Estrogen receptor (Homo sapiens) (UniProt P03372); experiment: qHTS assay to identify small molecule antagonists of the estrogen receptor alpha (ER-alpha) signaling pathway (AID 743069; active means well fitted curve in the direction sought with a large enough effect in the signal ratio in the repeat runs, not every such curve was filed as active; inconclusive means weak or mixed curves, or effect the other way; inactive means no such curve, though single readings can be large or run the other way; the % refers to the signal ratio; further: potency means the concentration at half of the fitted maximal effect)
Estrogen receptor (Homo sapiens), sequence (P03372 whole entry, looked up): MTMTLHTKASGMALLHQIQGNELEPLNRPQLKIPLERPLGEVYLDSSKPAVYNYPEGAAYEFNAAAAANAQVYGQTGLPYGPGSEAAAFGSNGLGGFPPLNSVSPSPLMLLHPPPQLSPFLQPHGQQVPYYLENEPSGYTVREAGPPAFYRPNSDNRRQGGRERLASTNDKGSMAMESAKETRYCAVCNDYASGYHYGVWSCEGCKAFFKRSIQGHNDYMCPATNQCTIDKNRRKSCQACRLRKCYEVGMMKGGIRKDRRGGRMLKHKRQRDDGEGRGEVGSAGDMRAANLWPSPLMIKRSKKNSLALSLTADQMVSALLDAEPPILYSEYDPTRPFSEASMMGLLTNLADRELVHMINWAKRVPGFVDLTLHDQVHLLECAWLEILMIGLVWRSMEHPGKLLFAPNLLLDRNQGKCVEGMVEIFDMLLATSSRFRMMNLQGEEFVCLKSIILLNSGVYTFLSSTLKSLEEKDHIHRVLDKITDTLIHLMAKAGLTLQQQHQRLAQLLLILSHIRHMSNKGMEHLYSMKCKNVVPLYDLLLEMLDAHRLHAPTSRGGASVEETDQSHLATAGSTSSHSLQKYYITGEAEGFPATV
In short: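 Beta-lactamase FRET fluorescence is read after 2 hr at room temperature with LiveBLAzer B/G substrate. Before that, ER-alpha-bla HEK293 cells sit 4 hr after plating, then receive compound plus 17beta-estradiol and incubate 18 hr at 37C.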

[3] = qHTS assay to identify small molecule antagonists of the estrogen receptor alpha (ER-alpha) signaling pathway - cell viability counter screen (AID 743074; calls by dose curve;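 further: HEK293 cells carrying ER-alpha-UAS-bla reporter stimulated with 17beta-estradiol; nearly all actives have a fitted effect of over 45% in size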; further: potency means the concentration at half of the fitted maximal effect)
[4] = molecular target: Estrogen receptor (Homo sapiens) (UniProt P03372); experiment: qHTS assay to identify small molecule agonists of the estrogen receptor alpha (ER-alpha) signaling pathway (AID 743075; calls by dose curve;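 further: HEK293 GripTite cells with ER-alpha and UAS-driven beta-lactamase reporter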)
[5] = molecular target: Estrogen receptor (Homo sapiens) (UniProt P03372); experiment: qHTS assay to identify small molecule agonists of the estrogen receptor alpha (ER-alpha) signaling pathway using the BG1 cell line (AID 743079); further: nearly all actives have a fitted effect of over 20% in size; further: potency means the concentration at half of the fitted maximal effect
[6] = qHTS assay to identify small molecule antagonists of the estrogen receptor alpha (ER-alpha) signaling pathway using the BG1 cell line (AID 743080; calls by dose curve;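 further: BG1 cells stimulated with 17beta-estradiol alongside compound; series mostly up to about 70 µM; nearly all actives have a fitted effect of over 25% in size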)
In short: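 Luminescence from a 4×ERE-luciferase reporter in BG1-Luc-4E2 cells served as read-out. Cells, pre-cultured 5 days in stripped-serum phenol-red-free medium, were exposed to compound with 17beta-estradiol co-stimulation for 21.5 h at 37 C.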

[7] = qHTS assay to identify small molecule antagonists of the estrogen receptor alpha (ER-alpha) signaling pathway using the BG1 cell line - cell viability counter screen (AID 743081);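 further: compound given together with 17beta-estradiol as the ER stimulus; series mostly up to about 70 µM; nearly all actives have a fitted effect of over 45% in size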
[8] = molecular target: Aromatase (Homo sapiens) (UniProt P11511); experiment: qHTS assay to identify aromatase inhibitors (AID 743083); further: series mostly up to about 70 µM; nearly all actives have a fitted effect of over 55% in size
Aromatase (Homo sapiens), sequence (P11511 whole entry, looked up): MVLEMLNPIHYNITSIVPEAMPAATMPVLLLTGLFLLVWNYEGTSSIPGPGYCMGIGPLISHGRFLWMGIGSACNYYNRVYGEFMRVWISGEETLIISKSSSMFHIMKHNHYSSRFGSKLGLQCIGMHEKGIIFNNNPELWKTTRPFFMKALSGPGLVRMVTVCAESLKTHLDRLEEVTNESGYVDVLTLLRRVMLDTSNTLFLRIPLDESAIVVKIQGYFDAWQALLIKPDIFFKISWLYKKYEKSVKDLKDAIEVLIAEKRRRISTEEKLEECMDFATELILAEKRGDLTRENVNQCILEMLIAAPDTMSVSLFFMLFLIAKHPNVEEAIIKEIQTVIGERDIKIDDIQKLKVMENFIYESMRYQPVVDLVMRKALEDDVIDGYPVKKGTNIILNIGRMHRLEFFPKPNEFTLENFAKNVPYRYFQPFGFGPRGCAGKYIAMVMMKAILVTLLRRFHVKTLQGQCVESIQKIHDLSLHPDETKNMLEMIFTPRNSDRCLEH

[9] = qHTS assay to identify aromatase inhibitors - cell viability counter screen (AID 743084);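 further: cells stimulated with testosterone during compound exposure; nearly all actives have a fitted effect of over 55% in size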
[10] = molecular target: Aryl hydrocarbon receptor (Homo sapiens) (UniProt P35869); experiment: qHTS assay to identify small molecule that activate the aryl hydrocarbon receptor (AhR) signaling pathway (AID 743085); further: nearly all actives have a fitted effect of over 15% in size; further: potency means the concentration at half of the fitted maximal effect
Aryl hydrocarbon receptor (Homo sapiens), sequence (P35869 whole entry, looked up): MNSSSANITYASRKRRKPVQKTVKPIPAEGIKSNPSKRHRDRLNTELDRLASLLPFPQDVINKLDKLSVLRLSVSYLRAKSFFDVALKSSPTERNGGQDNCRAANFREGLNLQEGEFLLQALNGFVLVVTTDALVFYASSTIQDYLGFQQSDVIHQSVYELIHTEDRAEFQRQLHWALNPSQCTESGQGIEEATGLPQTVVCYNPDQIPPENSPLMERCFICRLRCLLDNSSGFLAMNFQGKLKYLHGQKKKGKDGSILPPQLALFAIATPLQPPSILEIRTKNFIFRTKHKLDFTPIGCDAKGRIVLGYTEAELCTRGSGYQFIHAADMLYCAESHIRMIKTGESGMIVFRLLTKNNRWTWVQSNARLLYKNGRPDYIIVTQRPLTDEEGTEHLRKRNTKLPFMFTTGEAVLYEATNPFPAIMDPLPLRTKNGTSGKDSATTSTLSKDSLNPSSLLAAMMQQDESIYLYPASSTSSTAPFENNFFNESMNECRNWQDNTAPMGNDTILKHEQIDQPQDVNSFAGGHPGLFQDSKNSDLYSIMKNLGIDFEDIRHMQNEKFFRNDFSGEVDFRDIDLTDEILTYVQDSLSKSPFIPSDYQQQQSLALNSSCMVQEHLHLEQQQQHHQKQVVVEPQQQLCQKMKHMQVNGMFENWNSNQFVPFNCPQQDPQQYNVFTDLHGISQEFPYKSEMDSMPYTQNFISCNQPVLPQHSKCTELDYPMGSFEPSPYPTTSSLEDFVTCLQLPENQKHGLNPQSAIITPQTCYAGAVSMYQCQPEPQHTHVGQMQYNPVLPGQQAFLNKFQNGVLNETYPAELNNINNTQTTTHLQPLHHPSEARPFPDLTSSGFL
In short: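 Luminescence read-out: ONE-Glo reagent, 30 min at room temperature, in HG2L7.5c1 HepG2 reporter cells treated 24 h at 37C. Viability was measured beforehand by CellTiter-Fluor fluorescence after 30 min at 37C.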

Compound	outcome [1]	Potency [2]	Potency [3]	Potency [4]	Potency [5]	Potency [6]	outcome [7]	Potency [8]	outcome [9]	Potency [10]
O=C(O)c1ccccn1	inactive	inactive	inactive	inactive	inactive	inactive	inactive	inactive	inactive	inactive
O=c1n(Cl)c(=O)n(Cl)c(=O)n1Cl	inactive	inactive	inactive	inactive	inactive	inactive	inactive	inactive	inactive	inactive
O=[N+]([O-])c1ccc([As](=O)(O)O)cc1	inactive	inactive	inactive	inactive	inactive	inactive	inactive	inactive	inactive	inactive
Cn1cc(-c2ccccc2)c(=O)c(-c2cccc(C(F)(F)F)c2)c1	inactive	inactive	inactive	inactive	inactive	inactive	inactive	inactive	–	inactive
CN(N=O)c1ccccc1	inactive	inactive	inactive	inactive	inactive	inactive	inactive	inactive	inactive	inactive
Nc1ccccc1C(=O)O	inactive	inactive	inactive	inactive	inactive	inactive	inactive	inactive	inactive	inactive
c1cc2c3c(cccc3c1)CC2	inactive	inactive	inactive	inactive	inactive	inactive	inactive	inactive	inactive	inactive
CC1C=[C-]C=C1.[C-]#[O+].[C-]#[O+].[C-]#[O+].[Mn]	inactive	inactive	inactive	inactive	inactive	inactive	inactive	inactive	inactive	inactive
Nc1c(Cl)c(Cl)nc(C(=O)O)c1Cl	inactive	inactive	inactive	inactive	inactive	–	inactive	inactive	inactive	34 µM (active)
Cc1ccc(N)cc1Cl	inactive	inactive	inactive	inactive	inactive	–	inactive	inactive	inactive	–
CCOC(=O)c1ccccc1C(=O)OCC	inactive	inactive	inactive	inactive	inactive	inactive	inactive	inactive	inactive	–
CC(C)OC(=O)Nc1ccccc1	inactive	inactive	inactive	inactive	30.7 µM (active) and 54.5 µM (active)	inactive	inactive	inactive	inactive	inactive
CCCN(CCC)N=O	inactive	inactive	inactive	inactive	inactive	inactive	inactive	inactive	inactive	inactive
O=[N+]([O-])c1ccccc1	inactive	inactive	inactive	inactive	inactive	inactive	inactive	inactive	inactive	inactive
COC(=O)NS(=O)(=O)c1ccc(N)cc1	inactive	inactive	inactive	inactive	inactive	–	inactive	inactive	inactive	inactive
O=c1[nH]c2ccccc2c(=O)o1	inactive	inactive	inactive	inactive	inactive	inactive	inactive	inactive	inactive	inactive
CC(C)OC(=O)Nc1cccc(Cl)c1	inactive	inactive	inactive	inactive	inactive	–	inactive	inactive	inactive	inactive
CC(C)C1(C)N=C(c2nc3ccccc3cc2C(=O)O)NC1=O (stereo not given)	inactive	inactive	inactive	inactive	inactive	inactive	inactive	inactive	inactive	inactive
c1ccc(OP(Oc2ccccc2)Oc2ccccc2)cc1	inactive	inactive	inactive	inactive	inactive	inactive	inactive	inactive	inactive	inactive
CCOP(OCC)OCC	inactive	inactive	inactive	inactive	inactive	–	inactive	inactive	inactive	inactive
Cc1[nH]c(=O)n(C(C)(C)C)c(=O)c1Cl	inactive	inactive	inactive	inactive	inactive	inactive	inactive	inactive	inactive	inactive
CCCCN(CC)C(=O)SCCC	inactive	inactive	inactive	inactive	inactive	inactive	inactive	inactive	inactive	inactive
Cc1ccccc1O	inactive	inactive	inactive	inactive	inactive	inactive	inactive	inactive	inactive	inactive
CC(C)(C)OOC(C)(C)C	inactive	inactive	inactive	inactive	inactive	inactive	inactive	inactive	inactive	inactive

Compound	outcome [1]	Potency [2]	Potency [3]	Potency [4]	Potency [5]	Potency [6]	outcome [7]	Potency [8]	outcome [9]	Potency [10]
CON(C)C(=O)Nc1ccc(Cl)c(Cl)c1	inactive	inactive	inactive	inactive	inactive	–	inactive	inactive	inactive	21.8 µM (active) and 27.3 µM (active)
ClCCBr	inactive	inactive	inactive	inactive	inactive	inactive	inactive	inactive	inactive	inactive
[N-]=[N+]=[N-]	inactive	inactive	inactive	inactive	inactive	–	inactive	inactive	inactive	–
CNC(=O)Oc1ccccc1OC(C)C	inactive	inactive	inactive	inactive	inactive	inactive	inactive	inactive	inactive	inactive
Cc1ccc([N+](=O)[O-])cc1C	inactive	inactive	inactive	inactive	inactive	inactive	inactive	inactive	inactive	inactive
CCC[CH2][Sn]([Cl])([Cl])[Cl]	inactive	inactive	inactive	inactive	inactive	inactive	inactive	inactive	inactive	inactive
CC(C)=C[C@@H]1[C@@H](C(=O)OCc2coc(Cc3ccccc3)c2)C1(C)C	inactive	inactive	inactive	inactive	inactive	inactive	inactive	inactive	inactive	inactive
COP(N)(=O)SC (stereo not given)	inactive	inactive	inactive	inactive	inactive	inactive	inactive	inactive	inactive	inactive
CN(C)CCO	inactive	inactive	inactive	inactive	inactive	inactive	inactive	inactive	inactive	inactive
Nc1ccc(Br)cc1	inactive	3.47 µM [inconclusive] (active)	inactive	inactive	inactive	inactive	inactive	inactive	inactive	61 µM (active) and 21.7 µM (active)
O=C1CCCN1	inactive	inactive	inactive	inactive	inactive and 48.6 µM (active)	inactive	inactive	inactive	inactive	inactive
COc1ccc2c3c1O[C@H]1[C@@H](O)C=C[C@H]4[C@@H](C2)N(C)CC[C@@]341	inactive	inactive	inactive	inactive	inactive	–	inactive	inactive	inactive	inactive
Cc1cc(-c2cc(C)c(N)c(C)c2)cc(C)c1N	inactive	inactive	inactive	inactive	inactive	–	inactive	inactive	inactive	1.54 µM (active) and 756 nM (active)
CCCCOC(=O)c1ccccc1C(=O)OCCCC	inactive	inactive	inactive	inactive	77 µM (active) and inactive	–	inactive	inactive	inactive	inactive
CN=C=S	inactive	inactive	inactive	inactive	inactive	–	inactive	inactive	inactive	inactive
COC(=O)NC(=S)Nc1ccccc1NC(=S)NC(=O)OC	inactive	inactive	–	inactive	inactive	inactive	inactive	inactive	inactive	–
Cc1ccc(N)cc1N	inactive	inactive	inactive	inactive	inactive	–	inactive	inactive	inactive	21.1 µM (active) and 27.3 µM (active)
CC(C)N1C(=O)c2ccccc2NS1(=O)=O	inactive	inactive	inactive	inactive	inactive	–	inactive	inactive	inactive	inactive
c1ccc2c(c1)oc1ccccc12	inactive	–	inactive	–	–	–	inactive	–	–	–
C1CN2CCN1CC2	inactive	inactive	inactive and 4.36 µM (active)	inactive	inactive	–	inactive	inactive	inactive	inactive
O=NN1CCCC1	inactive	inactive	inactive	inactive	inactive	–	inactive	inactive	inactive	inactive
CCN(CC)c1ccccc1	inactive	inactive	inactive	inactive	inactive	–	inactive	inactive	inactive	inactive
O=C(NC(=O)c1c(F)cccc1F)Nc1cc(Cl)c(OC(F)(F)C(F)C(F)(F)F)cc1Cl (stereo not given)	inactive	inactive	inactive	inactive	inactive	–	inactive	inactive	inactive	inactive
